According to PubChem BioAssay:
A number with no mark means an inactive call. Calls of active or inactive are those of the source.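 How the source made its calls, unless noted: active means mean inhibition over 43.08%, the solvent-only control mean plus 3 SD; inactive means the rest.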

Tests used:
[1] = biological target: Nuclear receptor coactivator 3 (Homo sapiens) (UniProt Q9Y6Q9); test: NCOA3 GAL4-fusion reporter inhibition – cell-based, luminescence, quadruplicate, confirmation (AID 588792); conditions: HEK293 GAL4-SRC3 luciferase reporter, at 3.6 µM, hits give high values;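 further: 0% = DMSO treated cells and 100% = gossypol at 36 µM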
Sequence of Nuclear receptor coactivator 3 (Homo sapiens) (Q9Y6Q9 whole entry, looked up, the tested form may be a part): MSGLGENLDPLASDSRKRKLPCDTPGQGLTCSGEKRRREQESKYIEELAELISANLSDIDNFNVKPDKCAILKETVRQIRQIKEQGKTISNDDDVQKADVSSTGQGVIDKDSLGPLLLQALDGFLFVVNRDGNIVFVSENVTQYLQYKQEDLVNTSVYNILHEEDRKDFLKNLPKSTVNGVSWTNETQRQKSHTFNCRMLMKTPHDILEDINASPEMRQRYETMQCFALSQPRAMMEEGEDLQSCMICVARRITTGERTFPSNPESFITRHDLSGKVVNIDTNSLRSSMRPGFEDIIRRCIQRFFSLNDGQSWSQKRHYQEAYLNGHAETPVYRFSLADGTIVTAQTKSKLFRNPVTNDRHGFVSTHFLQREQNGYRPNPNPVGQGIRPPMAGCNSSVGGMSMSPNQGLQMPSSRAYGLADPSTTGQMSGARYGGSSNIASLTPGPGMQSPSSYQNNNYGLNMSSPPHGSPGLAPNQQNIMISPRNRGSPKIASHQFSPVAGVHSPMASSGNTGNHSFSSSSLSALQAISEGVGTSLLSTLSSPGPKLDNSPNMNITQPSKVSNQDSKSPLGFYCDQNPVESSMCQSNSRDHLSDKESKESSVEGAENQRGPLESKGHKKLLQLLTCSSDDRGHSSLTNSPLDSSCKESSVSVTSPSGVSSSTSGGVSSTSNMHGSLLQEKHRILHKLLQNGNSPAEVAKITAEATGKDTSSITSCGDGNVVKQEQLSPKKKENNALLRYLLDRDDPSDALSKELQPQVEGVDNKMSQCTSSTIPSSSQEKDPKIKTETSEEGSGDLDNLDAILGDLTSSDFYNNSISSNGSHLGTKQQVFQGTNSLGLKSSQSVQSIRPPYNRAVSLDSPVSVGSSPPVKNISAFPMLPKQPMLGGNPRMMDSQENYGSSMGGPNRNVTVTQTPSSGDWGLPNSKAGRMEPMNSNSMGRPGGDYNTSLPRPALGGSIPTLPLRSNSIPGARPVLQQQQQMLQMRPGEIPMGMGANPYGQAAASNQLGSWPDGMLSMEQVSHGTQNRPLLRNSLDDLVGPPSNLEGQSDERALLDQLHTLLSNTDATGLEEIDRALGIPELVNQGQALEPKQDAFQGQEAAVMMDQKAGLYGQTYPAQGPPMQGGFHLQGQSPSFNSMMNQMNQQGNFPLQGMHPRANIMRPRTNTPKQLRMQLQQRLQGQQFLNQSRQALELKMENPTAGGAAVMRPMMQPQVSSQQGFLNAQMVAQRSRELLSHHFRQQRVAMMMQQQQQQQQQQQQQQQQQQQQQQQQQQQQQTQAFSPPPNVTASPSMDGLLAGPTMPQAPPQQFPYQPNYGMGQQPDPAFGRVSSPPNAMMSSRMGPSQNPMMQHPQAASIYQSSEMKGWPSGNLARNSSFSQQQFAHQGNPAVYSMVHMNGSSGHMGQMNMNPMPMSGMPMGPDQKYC

[2] = test system: transactivating tegument protein VP16 (Human herpesvirus 1), Gal4-VP16 luciferase reporter; test: repression of VP16-driven luciferase reporter – cell-based, luminescence, high throughput, counter-screen for SRC3 inhibitor project (AID 588794; in the data active means inhibition above about 30%); conditions: mammalian cells, at 3.6 µM, hits give high values

| SMILES | inhibition [1] | inhibition [2] |
| --- | --- | --- |
| COc1ccc(OC)c(Nc2nc(N)nc(CCl)n2)c1 | 15.4% | 4.74% |
| Cc1c(Cl)cccc1NC(=O)Nc1ccccc1C(N)=O | 29.1% | 27.1% |
| CCOC(=O)c1ccc2nc(Nc3nc4ccc(F)cc4s3)sc2c1 | 15.2% | 3.4% |
| CC(C)(C)OC(=O)NCc1ccc(CNC(=O)c2[nH]cnc2C(=O)NC2CCN(C(=O)OC(C)(C)C)CC2)cc1 | 4.73% | -0.72% |
| COc1cc(OC)cc(-c2nn[nH]n2)c1 | -10.5% | -1.27% |
| O=C(COc1ccc(Cl)cc1)Nc1ccc(C(=O)NCc2cccnc2)cc1 | 55.6% (active) | -24.6% |
| Cc1cccc(OCC(O)Cn2c(=N)n(CCN3CCCCC3)c3ccccc32)c1 (centres undefined) | 2.86% | 20.6% |
| C[C@H](NS(=O)(=O)c1ccc(Cl)cc1)C(=O)OCC(=O)NC(=O)Nc1ccc2c(c1)OCCO2 | -39.7% | -25.8% |
| COc1ccc(N/N=C2/CCCCC2=O)cc1 | -38.4% | 21% |
| COc1ccccc1N(CC(=O)N/N=C/c1c(O)ccc2ccccc12)S(C)(=O)=O | 34.2% | 41.2% (active) |
| O=C(NC(=S)NNC(=O)c1cc2ccccc2cc1O)c1ccco1 | 26.9% | 61.6% (active) |
| O=C(NC1CCCC1)C(c1ccncc1)N(Cc1ccccc1)C(=O)Cc1cccs1 (centres undefined) | 2.62% | -0.83% |
